# Measurements from PubChem BioAssay AID889 (National Center for Advancing Translational Sciences (NCATS), 2007).
# Screen size: about 75,000 compounds; about 15 (0.02%) were called active. Another 3% or so got no clear call; they are omitted. The list comes from a sample in which actives are over-represented; it also holds similar structures and randomly drawn compounds. Where a call stands in place of a potency, no number is given. A number with no mark means an inactive call. Calls come from the whole dose curve; as a rule, active = well fitted inhibition curve with a large enough effect in the main read-out, with a control signal flat (not every such curve was filed as active); inconclusive = small, poorly fitted or top-dose-only effect, or a change in a side signal; inactive = flat fitted curve, though single readings scatter. Square brackets hold non-standard residues; d marks the D form. Side chains are listed from the residue outwards. Peptide text beside a SMILES is read from it. * marks the point of attachment. X1 = CCC(C)C(N)C1=NC(C(=O)*)CS1; Orn = NCCC[CH](N)C(=O)O
# Molecular target: Caspase-7 (Homo sapiens) (UniProt P55210)
# Sequence (P55210 24-198 limits assumed): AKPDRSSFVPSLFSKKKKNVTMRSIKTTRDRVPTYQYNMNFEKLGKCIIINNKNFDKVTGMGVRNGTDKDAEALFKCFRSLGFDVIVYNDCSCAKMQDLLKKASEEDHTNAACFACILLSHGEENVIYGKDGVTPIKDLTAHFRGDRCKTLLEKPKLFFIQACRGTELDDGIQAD
# Sequence (P55210 207-303 limits assumed): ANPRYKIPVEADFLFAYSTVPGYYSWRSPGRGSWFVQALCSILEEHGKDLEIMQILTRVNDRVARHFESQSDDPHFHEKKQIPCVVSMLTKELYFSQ
# Assay: qHTS Assay for Allosteric/Competitive Inhibitors of Caspase-7
# Conditions: recombinant caspase-7, Ac-DEVD-AFC fluorescence rate; series mostly up to 57.5 µM
# Source text: NIH Molecular Libraries Screening Centers Network [MLSCN]
# NIH Chemical Genomics Center [NCGC]
# PI Name: Dr. James Wells,
# Dr. Enrique Perez-Paya, Dr.Janice Williams, Dr. Dennis Wolan, a person
# The caspases (Cysteine Aspartyl Protease) comprise a related family of 14 dimeric proteases that are critical mediators of apoptosis (programmed cell death) and inflammation. The caspases represent an important class of drug targets for stroke, ischemia, cancer and inflammatory diseases. […] One goal of this project was to identify compounds that act as allosteric inhibitors via stabilizing the procaspase form of the enzyme. Previous work in Well's laboratory has shown that such allosteric inhibitors can be identified and these act by binding at the dimer interface of enzyme (Hardy, Lam et al., 2004).
# The biochemical assay was configured using purified caspase 7 at a high enzyme concentration to promote formation of the homodimers and thus facilitate the identification of allosteric inhibitors. The overall goal was to identify reversible inhibitors with better drug-like properties than the currently available set of aspartyl-containing peptidomimetics that covalently bind the active site. Caspase 7 was assayed using the profluorescent substrate Ac-DEVD-AFC. After initiation of the assay with substrate the plates were rapidly read using an automated robotic system (Kalypsys, Inc.) to maintain consistent timing. A kinetic mode of detection was used where the initial rate was collected (estimated final product formation was ~10%). Compounds were screened as a concentration-titration series that ranged from 57 uM to 0.7 nM. Below is the protocol used for caspase 7.
# NCGC Assay Protocol Summary:
# Caspase 7 was prepared in buffer (50 mM HEPES pH 7.5, 50 mM KCl, 200 mM NaCl, 10 mM DTT, 0.1% CHAPS) at a concentration of 66.6 nM and 3 uL was dispensed to all wells using black solid Kalypsys 1536-well plates. 20 nL of DMSO containing compounds was added using a pin-tool (Kalypsys Inc.) to columns 5-48. Then 20 nL of DMSO solution from a control plate was added to columns 1-4. Controls were: Column 1, 16 point titration with each concentration in duplicate (1:1 dilutions in DMSO; final starting concentration was 57 uM) of the caspase 7 inhibitor Ac-DEVD-CHO (Alexis Biochemicals); Column 2, a 16 point titration with each concentration in duplicate of the free AFC fluorophore prepared in DMSO (Alexis Biochemicals), final starting was 40 uM; Column 3 neutral (DMSO only) control; Column 4: DMSO alone, to serve as a negative control (no substrate was added). Then 1 uL of 20 uM the substrate Ac-DEVD-AFC (Alexis Biochemicals) prepared in the same buffer was dispensed to all wells except columns 2 and 4 and the plates were immediately transferred (< 1 min) to the Viewlux. The plates were then exposed using 405 nm excitation/520 nm emission filters for 4 sec and read at 20 sec intervals for 3 min. Final enzyme concentration was 50 nM and the final substrate concentration was 5 uM.
# Concentration-response curves were fitted to the data calculated from slope of the linear regression of fluorescent intensity versus time (the rate). The concentration-effect curves were then classified based on curve quality (r2), response magnitude and degree of measured activity. […] Inconclusive compounds had appreciable concentration-dependent effects on both the measured rate and the interpolated basal fluorescence intensity at the start of the reaction but where the basal fluorescent intensity was marginal (e.g. < 10-fold). Inconclusive compounds also encompass highly fluorescent compounds (>100-fold increases in fluorescent intensities values relative to controls) where artificial concentration-dependent decreases in the rate occurred at high compound concentrations due to fluorescent interferences.
# Keywords: Caspase 7, proteases, profluorescent, MLSMR, MLSCN, NIH Roadmap, qHTS, NCGC
# Potency is the fitted concentration of half-maximal effect.
SMILES,"activity change, negative = inhibition",Potency
CCC(C)C(N)C1=NC(C(=O)NC(CC(C)C)C(=O)NC(CCC(=O)O)C(=O)NC(C(=O)NCCCCC2NC(=O)C(CC(N)=O)NC(=O)C(CC(=O)O)NC(=O)C(Cc3cnc[nH]3)NC(=O)C(Cc3ccccc3)NC(=O)C(C(C)CC)NC(=O)C(CCCN)NC2=O)C(C)CC)CS1 (stereo not drawn) (cyclo(DNK([Ile-Glu-Leu-X1])[Orn]IFH); configuration not given here),inactive,–
CC(C)=CCC/C(C)=C/CO/N=C1/C[C@@H](O)[C@@H](O)[C@@H]2[C@@H]3C(=O)N(C(C)(C)C)C(=O)[C@H]3CC[C@H]12,0.517% [at 11.5 µM],–
CCC(CCC(C)C1CCC2C3CC=C4CC(O)CC[C@@]4(C)C3CC[C@@]12C)C(C)C (stereo not given in full),inactive,–
CC1CCc2c(sc(NC(=O)c3ccc(Cn4cc(Br)cn4)o3)c2C(N)=O)C1 (stereo not given),inactive,–
O=C(O)c1c(Br)c(Br)c(Br)c(Br)c1C1c2ccc(O)cc2Oc2cc(O)ccc21,–,3.98 µM (active)
O=C(Nc1cccc(Cl)c1)OCc1ccccn1,inactive,–
Nc1nc2nc(Cl)[nH]c2c(=O)[nH]1,inactive,–
CCN1CCN(C(=O)c2ccccc2N(C)S(=O)(=O)c2ccc(C)cc2)CC1,inactive,–
C/C(=N\O)C1(C)N(O)C(C)(C)C(c2ccc(Br)cc2)=[N+]1[O-] (stereo not given),inactive,–
CC[C@@H]1Cc2cc(O)ccc2C2=C1c1ccc(O)cc1C[C@H]2CC,inactive,–
Cn1c(Cc2csc(N)n2)nnc1SC/C=C/c1ccccc1,inactive,–
CC1(C)OC2CC(=O)OC[C@@]23C1CC(=O)[C@]1(C)C3CC[C@@]2(C)C(c3ccoc3)OC(=O)C3O[C@@]321 (stereo not given in full),inactive,–
CN1CC(=O)N=C1N,inactive,–
O=C(CC1CCCCC1)Nc1c2c(nn1-c1ccc(F)cc1)CS(=O)(=O)C2,inactive,–
COC(=O)[C@@H]1C[C@@]2(O)[C@@H](O)[C@@H](O)[C@@H](O)C[C@H]2N1Cc1ccc(C)s1,inactive,–
C=CCC(NCCCO)c1cccc(OC)c1OC (stereo not given),inactive,–
C=C1C([C@@]2(C)C(OC(C)=O)CC(=O)O[C@@](C)(COC(C)=O)C2CC(=O)OC)C(OC=O)C(OC(=O)C(O)C(C)CC)[C@]2(C)C(c3ccoc3)CC(=O)C12O (stereo not given in full),inactive,–
CC(=O)Nc1ccc(NC(=O)CN2CCCC(C)C2)c(Cl)c1 (stereo not given),inactive,–
COc1ccccc1C(=O)C(O)c1ccccc1OC (stereo not given),inactive,–
COc1ccc(N2C(=O)CN=C2Nc2cccc(C)c2C)cc1OC,inactive,–
Cn1c(N)c(C(=O)COC(=O)c2cc(C(F)(F)F)nc3c(C(F)(F)F)cccc23)c(=O)n(C)c1=O,inactive,–
CC(=O)c1c(C)n(-c2ccc(N(C)C)cc2)c2ccc(OCC(N)=O)cc12,inactive,–
COc1ccc(CCC(=O)c2c(O)cc(OC3OC(CO)C(O)C(O)C3O[C@@H]3OC(C)C(O)C(O)C3O)cc2O)cc1O (stereo not given in full),inactive,–
O=C(O)c1ccc(Cl)c(S(=O)(=O)Nc2ccccc2Cl)c1,inactive,–
CC(C)C1=CC2=CC[C@@H]3[C@](C)(CO)CCC[C@]3(C)C2CC1 (stereo not given in full),inactive,–

SMILES,"activity change, negative = inhibition",Potency
Cc1cccn2c(=O)c3cc(C(=O)NCc4ccccn4)n(C)c3nc12,inactive,–
O=C(Oc1cc(OC(=O)c2ccccc2)c2c(c1)OC(c1ccc(OC(=O)c3ccccc3)c(OC(=O)c3ccccc3)c1)[C@@H](OC(=O)c1ccccc1)C2)c1ccccc1 (stereo not given in full),inactive,–
CC(C)C(=O)N1CCN(CCN=CC2=C(O)CC(c3ccco3)CC2=O)CC1 (stereo not given),inactive,–
COc1ccc(OC)c2[nH]c(=O)c(CCNC(=O)C(C)(C)C)cc12,inactive,–
Cc1ccc(CNC(=O)C2CCCN(S(C)(=O)=O)C2)cc1 (stereo not given),inactive,–
CCc1ccc(CCC(=O)Nc2ccc(S(N)(=O)=O)cc2)o1,inactive,–
C=C1C(=O)C23C(O)C1CCC2[C@]12COC3(O)C(O)C1C(C)(C)CC[C@H]2O (stereo not given in full),inactive,–
CN(C)CCCCNC(=O)c1ccc(Cc2nc3ccccc3[nH]2)cc1,inactive,–
CN1CCCC1CCO[C@@](C)(c1ccccc1)c1ccc(Cl)cc1 (stereo not given in full),inactive,–
O=C(O)C(O)[C@@](O)(Cc1ccc(O)cc1)C(=O)O (stereo not given in full),inactive,–
Oc1ccc(O)c2c(O)cccc12,inactive,–
Clc1ccc(C2[C@H]3CN(CC4CCCCC4)[C@H](c4ccccc4)C34CC2(c2cccnc2)C4)cn1 (stereo not given in full),inactive,–
C/C=C(/C)C(=O)OC1Cc2c(ccc3ccc(=O)oc23)OC1(C)C (stereo not given),inactive,–
O=C(Nc1nsc(-c2ccccc2)n1)c1ccncc1,inactive,–
Cc1cccc2c3c(ccc12)C1=C(C(=O)C3=O)C(C)CO1 (stereo not given),inactive,–
CC1CC[C@@]23CCC4(C)[C@@]5(C)CCC6C(C)(C)C(O)CC[C@@]6(C)C5C=C[C@@]4(OC2=O)C3C1C (stereo not given in full),inactive,–
COC1C[C@@H](O[C@@H]2C(C)C(=O)OC(C)C(C)C(O)C(C)C(=O)[C@@]3(CO3)CC(C)C(OC3OC(C)CC(N(C)C)C3O)C2C)OC(C)[C@@H]1O (stereo not given in full),inactive,–
CC(=O)N(CN1C(=O)C2CC=CCC2C1=O)c1cccc(Cl)c1 (stereo not given),inactive,–
CCCCCCCCCc1ccc(OCCOCCOCCOCCOCCOCCOCCOCCOCCO)cc1,inactive,–
Cc1ccc2nc(S(=O)(=O)O)[nH]c2c1,inactive,–
COC(=O)c1ccc(C23CC4(C2)[C@H](CN(Cc2cccnc2)[C@@H]4c2ccccc2)C3c2ccc(Cl)nc2)cc1 (stereo not given in full),inactive,–
COC(=O)[C@@H]1C[C@H]2CC[C@H](O)C[C@H]2N1Cc1ccc(N2CCN(C)CC2)cc1,inactive,–
CCCCOC(=O)CNc1nnc(SCC(=O)OCC)[nH]c1=O,inactive,–
FC(F)(F)c1ccc(CN2C[C@@H]3C(c4ccccc4)C4(c5ccccc5)CC3(C4)[C@H]2c2ccccc2)cc1 (stereo not given in full),inactive,–
O=C(NCc1ccco1)c1cc(-c2cccnc2)nc2ccc(Cl)cc12,inactive,–
